For one test, the target named is SSX5. Kind of test: pooled miR-30 sensor sort-seq; sequence = guide strand. The settings on record: shRNA.
Consider TACACAAACTGAAATATGCATT, for which the sensor-assay potency score (higher = more potent) is -0.947. On to TTTCTCTCACGCACTCTGTGGG, for which the sensor-assay potency score (higher = more potent) was -0.559. Regarding TTCTCTCACGCACTCTGTGGGT, the sensor-assay potency score (higher = more potent) is -1.32. On the same count and under the same terms, under TTGCTTTCTCTCACGCACTCTG stands 0.108.

TTCATAAATCACCAGTTGCTTT returned a sensor-assay potency score (higher = more potent) of -1.18. The same measure, in the same setting: under TTTGAGAACCAACCCTAGGTCT stands -0.607; under TTGCTCATCAGTGAAAACGCTA, -0.328. On the same count and under the same terms, under TGCTTTTGCATCTTCTCTGGTA stands -0.325; under TGGTATTTGAGAACCAACCCTA, -0.335.

In the case of TTGTTAACCTTCTCAGAGGTAT, the sensor-assay potency score (higher = more potent) is -0.473. On the same count and under the same terms, under AACAGAAACACTAACATCGAAC stands -0.742; under TTCTCGGGCGTGATCTTCGGGA, -0.793.

In a further test the target is ST6GAL2. The test is described as above. The settings on record: shRNA.
Take TTGGTTGAATCTTCTCTTTAGT: the sensor-assay potency score (higher = more potent) was -0.57.

Turning to TTAATGATGCGTATGGTGGTTT, the sensor-assay potency score (higher = more potent) is -0.296. On the same count and under the same terms, under TTTATGTTCAAACCCATCTTGG stands -0.693; under TTCTCTTTAGTGTTCTCCTGGA, 0.105. The same measure, in the same setting: under TACACGTGCACCTCTCTGCACA stands -0.913; under TGCGTCGTAGTACAGCTCGTGG, -0.842.

With TTTGGTTGAATCTTCTCTTTAG, the sensor-assay potency score (higher = more potent) was -0.877. Consider AAGTAGTCGTCATCCTCCGGGT, for which the sensor-assay potency score (higher = more potent) was -0.429. In the case of TAAGATTTGCGGAATATGGGGC, the sensor-assay potency score (higher = more potent) is 0.141. As to TTGAATCTTCTCTTTAGTGTTC, the sensor-assay potency score (higher = more potent) was 0.135.
Note: reference of the scale not given here.
